Structures are written as SMILES. Compounds without any hit were thinned out: in the full panel of roughly 83,000, 20% have a hit.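 Compound tested at a single concentration for 48 hours in 96-well plates; a percent growth value below 10 was scored as active.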 Unmarked numbers belong to inactive results. Activity calls are given as the source filed them.

This experiment has as its system M14 melanoma. The experiment is described as follows: NCI-60 one-dose screen, 48 h (100 = growth as untreated, 0 = no growth, -100 = all killed). To be noted: 10 µM unless noted.
As for `O=C(NCc1ccco1)C1CCN(S(=O)(=O)c2ccc(Cl)cc2)CC1`, the growth was 72.4%.

With `C(=C\c1ccccc1)/CN1CCN(C(c2ccccc2)c2ccccc2)CC1`, the growth is 99.1%.

`O=C(Nc1nc2ccccc2[nH]1)C(=O)Nc1nc2ccccc2[nH]1`: the growth was 98.8%.

As to `Brc1ccccc1Nc1ccc2nnc(-c3ccncc3)n2n1`, the growth was 101%.

For `COC(=O)[C@@H]1CCCN1C(=O)[C@@H]1CCCN1C(=O)[C@@H](Cc1c[nH]c2ccccc12)NC(=S)Nc1cc(C(F)(F)F)cc(C(F)(F)F)c1`, the growth is 61.1%.

In the case of `COc1ccc(C2OCC(C)(C)CO2)cc1OC`, the growth is 113%.

For the compound `O=c1[nH]c(=S)[nH]c(=O)n1Cc1cccc2ccccc12`, the growth is 104%.

As to `C=CC(=O)N1CC2(CCC(n3nc(-c4ccc(Oc5ccccc5)cc4)c4c(N)ncnc43)CC2)C1`, the growth was -79.7% (active).

As for `Cc1nc(NC(=O)COc2cccc(/C=C3\COc4ccccc4C3=O)c2)sc1C`, the growth is -79.4% (active).

`Cc1ccc(N=c2nc3sc4c(C)ccc(C)c4n3c(N)c2C#N)cc1`: the growth is 102%.

On to `CN1CCN(c2nc(-c3ccncc3)nc3sc4c(c23)CCCCCC4)CC1`, for which the growth was 105%.

Regarding `Nc1ccccc1-c1n[nH]c(=O)[nH]c1=O`, the growth was 99%.

For the compound `CCOC(=O)C1=C(C)N2C(=NC3=C(CCCC/C3=C\c3cc(OC)c(OC)c(OC)c3)C2c2cc(OC)c(OC)c(OC)c2)S1` (centres undefined), the growth was 79%.

In the case of `Cc1cc(=O)[nH]n1-c1cc(Cl)ccc1N`, the growth was 99.8%.

As to `COCCOC1=C(Cl)C(=O)c2ccccc2C1=O`, the growth was 40.1%.

For the compound `Cc1nn2c(-c3nc4ccc(Cl)cc4[nH]3)c(-c3ccc(F)cc3)nc2s1`, the growth is 95.4%.

As for `Oc1ccc(Cl)cc1CNc1nc2ccccc2[nH]1`, the growth is -49.1% (active).

Turning to `CN([N-]C(=O)CC(=O)[N-]N(C)C(=S)c1ccccc1)C(=S)c1ccccc1.[Cu+2]`, the growth is -58.2% (active).

As to `COc1ccc(-c2nc3sc(C)nn3c2-c2nc3cc(C)c(C)cc3[nH]2)cc1`, the growth is 103%.

`Cc1ccc2c(c1)c(Sc1ccc(C(=O)NO)cc1)c1n2CN(C)CC1`: the growth was 26%.

For the compound `FC(F)(F)c1cc(CNc2ncc(Br)c(Cl)n2)cc(C(F)(F)F)c1`, the growth is 98.1%.

As for `O=C1C(OCCOc2ccccc2)=C(OCCOc2ccccc2)C(=O)c2ccccc21`, the growth was 51.4%.

Take `CC(=O)Nc1ccccc1-c1n[nH]c(=O)[nH]c1=O`: the growth was 92%.

For the compound `N#Cc1ccc(C(F)(F)F)nc1N1CCC(C(=O)Nc2ccc(Cl)cc2)CC1`, the growth is 75.2%.

Consider `COc1cccc(Nc2nc(NCCO)c3ccccc3n2)c1`, for which the growth is 77.7%.

Take `O=c1[nH]c(-c2ccccn2)nc2sc3c(c12)CCCCCC3`: the growth is 46.1%.

Take `CC(=O)Nc1ccc(Sc2ccc([N+](=O)[O-])o2)cc1`: the growth was 12.3%.

As to `CN1CCc2c(c3ccccc3c3ccccc23)C1`, the growth was 56.2%.

Turning to `FC(F)(F)c1ccc2c(c1)n1cnnc1c1nncn21`, the growth is 114%.

In the case of `CC(C)OC1=C(Cl)C(=O)c2ccccc2C1=O`, the growth is 97.8%.

In the case of `CCOC(=O)C(CC(c1ccccc1)N1CCCCC1)[N+](=O)[O-]` (centres undefined), the growth is 82.5%.

Regarding `CC[Si](CC)(CC)OC1[C@@H](O[Si](CC)(CC)CC)[C@@H](CNC(=O)NC)O[C@H]1n1cnc2c(NC(=O)Nc3ccccc3)ncnc21` (some centres undefined), the growth was 99.9%.

On to `Cc1ccc2nc(NC(=O)CSC(=S)N3CCN(C)CC3)sc2c1`, for which the growth was 107%.

Take `CCCOC(=O)c1ccc2c(c1)[N+](=O)C(C(=O)c1ccccc1)=C(C(F)(F)F)[N+]2=O`: the growth is -70.3% (active).

Consider `CCOC(=O)C1=C(C)N2C(=NC3=C(CCCC/C3=C\c3ccccc3)C2c2ccccc2)S1` (centres undefined), for which the growth was 95.9%.

Regarding `Nc1c(Br)cc(Br)cc1-c1n[nH]c(=O)[nH]c1=O`, the growth is 101%.

`c1ccc(-c2nc(N3CCOCC3)c3c4c(sc3n2)CCCCCC4)nc1`: the growth is 59.2%.

On to `CC(C)(C)[Si](C)(C)OC1[C@@H](CNC(=O)NC(=O)CCl)O[C@@H](n2cnc3c(N)ncnc32)[C@H]1O[Si](C)(C)C(C)(C)C` (some centres undefined), for which the growth was 23.3%.

`O=c1[nH]c(-c2ccncc2)nc2sc3c(c12)CCCCCC3`: the growth is 85.3%.

(Values after PubChem BioAssay (NCI).)
